# Measurements taken from PubChem BioAssay (NCATS).
# Active and inactive are the calls of the source. The call rests on the fitted dose curve; in most records, active means well fitted curve in the direction sought with a large enough effect; inconclusive means small, poorly fitted or top-dose-only effect, or another doubt; inactive means no such curve, though single readings can be large or run the other way.
# Assay: qHTS for compounds that reverse cellular toxicity of Amyloid beta (A-beta) peptide in yeast: LOPAC Validation Assay (AID 720559)
# Conditions: yeast expressing A-beta; series mostly up to 46.1 µM; growth rescue, positive = activation: at the top concentration
# Text: The A-beta peptide is produced by the processing of the amyloid precursor protein (APP) by two proteases, beta and gamma secretases. […] A-beta42 is regarded as the most amyloidogenic form due to its hydrophobicity; however, precisely how A-beta42 induces neurotoxicity is unclear. To understand further this biology and its potential therapeutic implications for human neurodegenerative disease, a quantitative high-throughput screen for compounds that reverse the cellular toxicity of the A-beta peptide was developed.
# A yeast based screen was used because it recapitulates the salient feature of protein mis-folding disorder accurately. This cell-based phenotypic screen provides a significant, unbiased advantage by letting the compounds and models inform us which proteins or pathways are most relevant. The ideal chemical candidates would therefore have activity in both our primary yeast and secondary neuronal toxicity assays, as well as in mouse models. They will be valuable tools for dissecting diverse protein homeostasis pathologies and could potentially become the focus for future pre-clinical development. For this […] assay, inhibition of A-beta rescues the toxic effect in the yeast cell, resulting in increase of signals.
# NIH Chemical Genomics Center [NCGC]
# NIH Molecular Libraries Probe Centers Network [MLPCN]
# Assay Submitter (PI): Susan Lindquist, Whitehead Institute, Massachusetts Institute of Technology
# [1] Vassar R,et al (1999). Beta-secretase cleavage of Alzheimer's amyloid precursor protein by the transmembrane aspartic protease BACE. Science. 286: 735-741.
# [2] Yan R, et al (1999). Membrane-anchored aspartyl protease with Alzheimer's disease beta-secretase activity. Nature.
# Two and a half microliter / well of yeast growth medium were dispensed in a 1536 assay plate. Compounds were pinned using the Kalypsys robotic system followed by addition of 2.5 uL / well yeast solution. The assay plates were incubated at 30 C. After 48 hr, the absorbance signal at 600 nm was obtained using the PerkinElmer ViewLux plate reader to assess yeast growth. The data was normalized to the positive control of an equimolar mixture of ferric chloride (FeCl3) and clioquinol and to the negative control DMSO.
row,Compound,"growth rescue, positive = activation"
1,CCOC(=O)C1=C(C)NC(C)=C(C(=O)OC)C1c1cccc([N+](=O)[O-])c1 (stereo not given),-8.8% (inactive)
2,CCn1ccnc1CC1COc2ccccc2O1 (stereo not given),-4.53% (inactive)
3,CC(C)COCC(CN(Cc1ccccc1)c1ccccc1)N1CCCC1 (stereo not given),-1.43% (inactive)
4,CCO/C([O-])=N/c1c[n+](N2CCOCC2)no1,-8.36% (inactive)
5,COc1ccc(CN(CCN(C)C)c2ccccn2)cc1,-5.96% (inactive)
6,Brc1c(NC2=NCCN2)ccc2nccnc12,7.41% (inactive)
7,NCCCNCCSP(=O)(O)O,-3.13% (inactive)
8,C(=C\c1ccccc1)/CN1CCN(C(c2ccccc2)c2ccccc2)CC1,5.97% (inactive)
9,NC(N)=N/N=C/c1c(Cl)cccc1Cl,2.78% (inactive)
10,CCCCNc1c(C(=O)OCC)c(C)nc2c1cnn2CC,-8.56% (inactive)
11,Nc1ncn([C@@H]2O[C@H](CO)[C@@H](O)[C@H]2O)c(=O)n1,-0.17% (inactive)
12,O=C(O)CP(=O)(O)O,-2.69% (inactive)
13,CCN(CC)CCNC(=O)c1cc(S(C)(=O)=O)ccc1OC,-6.16% (inactive)
14,CN(C)[C@@H]1C(=O)C(C(N)=O)=C(O)[C@@]2(O)C(=O)C3=C(O)c4c(O)ccc(Cl)c4[C@@H](O)[C@H]3C[C@@H]12,13.4% (inactive)
15,CCN(CC)CCNC(=O)c1ccc(NC(C)=O)cc1,-7.74% (inactive)
16,O=C(O)CN(CCN(CC(=O)O)CC(=O)O)CCN(CC(=O)O)CC(=O)O,-6.64% (inactive)
17,CCN(CC)CCCN(c1ccccc1)C1Cc2ccccc2C1,-9.13% (inactive)
18,COC(=O)[C@H]1[C@H]2C[C@@H]3c4[nH]c5cc(OC)ccc5c4CCN3C[C@H]2C[C@@H](OC(=O)c2cc(OC)c(OC)c(OC)c2)[C@@H]1OC,-3.79% (inactive)
19,NC/C=C/C(=O)O,-6.26% (inactive)
20,C[C@H](CS)C(=O)N1CCC[C@H]1C(=O)O,-8.06% (inactive)

row,Compound,"growth rescue, positive = activation"
1,CCCCNc1ccc(C(=O)OCCN(C)C)cc1,-5.63% (inactive)
2,C[C@]12CC[C@@H]3c4ccc(O)cc4C[C@@H](CCCCCCCCCS(=O)CCCC(F)(F)C(F)(F)F)[C@H]3[C@@H]1CC[C@@H]2O (stereo not given in full),1.79% (inactive)
3,CN(C)CC/C=C1\c2ccccc2COc2ccccc21,-5.96% (inactive)
4,CC1=C(C)C(=O)C(CCCCC#CCCCC#CCO)=C(C)C1=O,4.07% (inactive)
5,CC(=O)[C@]1(O)Cc2c(O)c3c(c(O)c2[C@@H](O[C@H]2C[C@H](N)[C@H](O)[C@H](C)O2)C1)C(=O)c1ccccc1C3=O,-48.2% (inactive)
6,FC(F)(F)c1ccccc1-n1ccnc1,-1.25% (inactive)
7,CN=C(NC#N)NCCSCc1nc[nH]c1C,-6.66% (inactive)
8,CN(C(=O)CCCOc1ccc2[nH]c(=O)ccc2c1)C1CCCCC1,-4.12% (inactive)
9,CN(C)CCN(Cc1cccs1)c1ccccn1,1.87% (inactive)
10,CCCC(C(=O)OCCN(CC)CC)(c1ccccc1)c1ccccc1,0.548% (inactive)
11,CN/C(=C\[N+](=O)[O-])NCCSCc1ccc(CN(C)C)o1,-0.483% (inactive)
12,OC(CCN1CCCCC1)(c1ccccc1)C1CCCCC1 (stereo not given),-8.67% (inactive)
13,Cc1ccc(=O)n(-c2ccccc2)c1,1.55% (inactive)
14,Cc1nc2sccn2c(=O)c1CCN1CCC(=C(c2ccc(F)cc2)c2ccc(F)cc2)CC1,2.57% (inactive)
15,O=C1CC2(CCCC2)CC(=O)N1CCCCN1CCN(c2ncccn2)CC1,-1.87% (inactive)
16,C=CCc1ccccc1OCC(O)CNC(C)C (stereo not given),-4.5% (inactive)
17,COc1cc(C(=O)OCCCN2CCCN(CCCOC(=O)c3cc(OC)c(OC)c(OC)c3)CC2)cc(OC)c1OC,-2.11% (inactive)
18,Cc1cc(C)c(/C=C2\C(=O)Nc3ccccc32)[nH]1,-14% (inactive)
19,O=C(CCNNC(=O)c1ccncc1)NCc1ccccc1,11.3% (inactive)
20,C[C@]12C=CC(=O)C=C1CC[C@H]1[C@@H]3C[C@@H](O)[C@](O)(C(=O)CO)[C@@]3(C)C[C@H](O)[C@@]12F,-2.21% (inactive)
